# According to publication PMC12136788:
# Residue numbers refer to the chain shown, from its start. The full ranking holds about 24,000 sequences; the median of “enrichment r” is about 0.99, and the highest 2% start at about 3.7. The full list was thinned out, with the highest values kept by preference.
# T1: UNK ZnF1-3 (human, UniProt Q9C0B0 31-174)
# T1 sequence: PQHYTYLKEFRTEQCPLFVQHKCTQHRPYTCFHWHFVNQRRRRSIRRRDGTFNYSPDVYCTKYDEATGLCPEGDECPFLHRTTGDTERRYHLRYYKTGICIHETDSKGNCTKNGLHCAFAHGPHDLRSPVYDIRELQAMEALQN
# B1: chr7:135840685:135840686:-_ENSMUSG00000048170_ENSMUST00000057557|mus_mus|FALSE|FALSE (ssRNA)
# RNA: GGGAGUUCUACAGUCCGACGAUCCAACUCCCUUGAUUUAUCAAGGCCGACCCUGUUUCCUUGGUUAGCAGGGAAGAAUCUAAGGGACCACUGAUUGAUCUUCACACACAGCAGAUGAGAUUAACAGCAAGGUUCUAACUUUUCCAACAGAGGAUUGAGCAUCA
# B2: 128051196_128051651_161_3pUTR_ENSG00000163161_ENST00000285398|human|control|control (ssRNA)
# RNA: GGGAGUUCUACAGUCCGACGAUCCGCCGCCGAGGGAACCGCUUCCUGAGGGUCGUUCCCCGGGGCGUCCUCUUCAUCAUCCUCUUCAUCCUCAUAGUGCCGCUUCCUGGAUUUCUUCUUGUCGCGGUCCGCUCGGUCUCUUUUCAACAGAGGAUUGAGCAUCA
# B3: chr1:235506153:235506154:+_ENSG00000152904_ENST00000391855|hu_mus|FALSE|FALSE (ssRNA)
# RNA: GGGAGUUCUACAGUCCGACGAUCGAAGACAGCUACACUUACAUAUAAUAAAUAAAUCUUAAAAAAAAAAAAAAGAAAAGAUAAAUGGGAUGAAGCCACUCCUCAUUUUCAACUGAAAGAAGCUACUGAGUCUAAUCCAGAAAGCAACAGAGGAUUGAGCAUCA
# B4: chr2:27118074:27118075:-_ENSMUSG00000009621_ENSMUST00000056176|mus_mus|motif|central (ssRNA)
# RNA: GGGAGUUCUACAGUCCGACGAUCCACAGAUAUAUAAUGGGAGACUUAGAUGAAAUAAUUACAACUUCCCCUCCCCCUUCGGAAAUACAAACAGAUAAAACAUAACAGGACAAAAAAAGCUACAACAACAGAAAAACAAACAGACAACAGAGGAUUGAGCAUCA
# B5: chr16:94690093:94690094:+_ENSMUSG00000040785_ENSMUST00000117648|mus_hu|mus_mus_mus_hu_True|1_48 (ssRNA)
# RNA: GGGAGUUCUACAGUCCGACGAUCGGGCUGGGAUGACGGACACACAGCCUCGAUUCCAGGGGGAAAAAGUCUUAGUCGAUACUAAUUUAAAAAGUAUAAUGAUUUUUGAAAAUCAGAUUACAUCUAUAAAAGAUGAAAGCACUUCAACAGAGGAUUGAGCAUCA
# B6: chr2:27118074:27118075:-_ENSMUSG00000009621_ENSMUST00000056176|mus_mus|FALSE|FALSE (ssRNA)
# RNA: B4 RNA with G80U, G81A
# B7: chr15:12269436:12269437:+_ENSMUSG00000022200_ENSMUST00000059680|mus_mus|motif|central (ssRNA)
# RNA: GGGAGUUCUACAGUCCGACGAUCUAAAAGACUUUUUCUUCUCAUUCCACAAGCCUCUAACUGUAACCUUCCUCUCAAAGCGGAUUCAAUUAACAUACAGCCACGUAAUCCAGAUGAUAUACAGUCAUUCCAAAAUGAUGUGUACAACAGAGGAUUGAGCAUCA
# B8: chr5:145543945:145543946:-_ENSG00000133706_ENST00000545646|hu_hu|hu_hu_hu_mus_True|1_108 (ssRNA)
# RNA: GGGAGUUCUACAGUCCGACGAUCCUGAAUAGCCAGUGGUGGGAAAUAAUCAAGCCAGUGCUCUGCUUCAGAAAACUUCACUAUGUCGUCAUCAGAGAGCCCAAGGGAUUUCAUAAUGUCCCACUGGUACUUAGAAGAUCCAGCCAACAGAGGAUUGAGCAUCA
# B9: chr14:62194323:62194324:+_ENSG00000100644_ENST00000337138|hu_mus|motif|central (ssRNA)
# RNA: GGGAGUUCUACAGUCCGACGAUCUCUUUCAUCACAGUAAGAAAAUUUCAUAUCGAGGCUGUGUCGACUGAGAAAUGUCUUGCGGUCGGAAGGAAUUUCAAUAUUUGACGGAUGAGGAAUGGGUUCACAAAUCAGCACCAAGCACAACAGAGGAUUGAGCAUCA
# B10: chrX:15845472:15845473:-_ENSG00000182287_ENST00000329235|hu_mus|motif|central (ssRNA)
# RNA: GGGAGUUCUACAGUCCGACGAUCCCACAAGAAGUCAUCAGCAAGGGAGGACAGUUAUGUCAGUCCAAUUUCUUCAAGAACACGGCGUGGGGUUUCAGCUUCUUUUGCAUCCUCCUGCAGGAGAUCGGCCUGCUCAAUUGCUUUCAACAGAGGAUUGAGCAUCA
# B11: chr17:8508246:8508247:-_ENSG00000133026_ENST00000269243|hu_hu|motif|central (ssRNA)
# RNA: GGGAGUUCUACAGUCCGACGAUCGUACAUUUCAAUAAUAUUCUCAGAGUAAAUUGGAAGAUUCUUGUAAGGGUUUAUAACGGCACAGAAGAGUCCAGAAUAAGUAUAGAUUAGUCCUGAAUAGUAGCGAUCCUUCAGAUUAUGCAACAGAGGAUUGAGCAUCA
# B12: chr5:56168760:56168761:+_ENSG00000095015_ENST00000399503|hu_hu|motif|central (ssRNA)
# RNA: GGGAGUUCUACAGUCCGACGAUCUCUAGAAAAUAAGCAGCCAACGAGUUCCAUUCCAAACACCUGAAUCCAUGGCUCAGCGGAAUCUUUGUAAGCAGGAGGGAUUUGCUGAGUUCCAUAAUGAGUAAGGUUAAAAUUGCUCUCCAACAGAGGAUUGAGCAUCA
# B13: chr18:86887116:86887117:+_ENSMUSG00000024647_ENSMUST00000068423|mus_mus|FALSE|FALSE (ssRNA)
# RNA: GGGAGUUCUACAGUCCGACGAUCCGCGUCAGCUCCGCCAUUGUUAAGGGAUUCAUGAGCAAUGAGCAAUGCCAGGUUACUAAGGGAUCCCAGAGAAUAAAUUAAAAAAAAAAAAAAAUGAAAUCCACGUUGCAAGUUUGAAGCCAACAGAGGAUUGAGCAUCA
# B14: chr19:7360422:7360423:-_ENSMUSG00000024969_ENSMUST00000032557|mus_mus|FALSE|FALSE (ssRNA)
# RNA: GGGAGUUCUACAGUCCGACGAUCAUAAGGAGGACUGCCACAGAAAGUAUCCAGCUUGUUCCCAAAGGUGAAUUCGUUGCUAAAGCCAAAGUCUGCAAUCUUGAUGUUCAUAUCAGCAUCCAGGAGCAGGUUUUCUGCCUUUAGCAACAGAGGAUUGAGCAUCA
# B15: 75584029_75587226_729_CDS_ENSG00000119638_ENST00000238616|human|control|control (ssRNA)
# RNA: GGGAGUUCUACAGUCCGACGAUCCGUCUCAGCCAUGGAAUACUCAGAAUUAAGUUUCUUUGCUAGGCCAUAAUCUCCAAGUUUUAUCAGGUUUGCCUUGGUCAGAAAAAUAUUUAAUGUCUUUAUAUCUCUAUGAAGGAUUCCCAACAGAGGAUUGAGCAUCA
# B16: chr17:39847130:39847131:+_ENSG00000173812_ENST00000469257|hu_mus|motif|central (ssRNA)
# RNA: GGGAGUUCUACAGUCCGACGAUCAUUACAUUAUACAAGCUGUGAGGUUUUUAAACUUGUGACAAGGGACAGAAGGGAAAUUCGGCUCAUUGCAAGGAAAUCCUCACUUAAGCUUCAGAGAGCCACAAGCACUUAAAACCCAUGCAACAGAGGAUUGAGCAUCA
# B17: chr18:86887116:86887117:+_ENSMUSG00000024647_ENSMUST00000068423|mus_mus|motif|central (ssRNA)
# RNA: B13 RNA with U80G, A81G
# Target: T1, UNK ZnF1-3
# Assay: nsRBNS (natural sequence RNA bind-n-seq); RBNS binding buffer (assumed for nsRBNS): 25 mM Tris pH 7.5, 150 mM KCl, 3 mM MgCl2, 0.01% Triton X-100, 500 ug/ml BSA, 20 U/ml SUPERase-In, 4 C; UNK is unkempt and MSI1 is Musashi-1; names of the RNAs are library labels; protein concentration not given here; high values mean tight binding
row,Binder,binding signal [enrichment R]
1,B1,1.03
2,B2,0.493
3,B3,20.8
4,B4,3.78
5,B5,0.785
6,B6,4.31
7,B7,0.956
8,B8,1.11
9,B9,1.84
10,B10,1.01
11,B11,1.92
12,B12,1.25
13,B13,6.14
14,B14,0.665
15,B15,1.02
16,B16,1.49
17,B17,8.87
